High-throughput results deposited in PubChem by Sanford-Burnham Center for Chemical Genomics.
In the library only some 2.7% were active in any assay of this set; here they are far more common.
H9c2 TAG inh: inhibitors of triacylglycerol accumulation, primary screen, cell-based, uHTS, fluorescence, H9c2; 230,000 compounds, 0.66% hits; inhibition, % at 12.5 µM; H9c2 cells, Nile Red lipid (TAG) fluorescence; cells loaded with 200 µM oleic acid;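 active means pattern-corrected inhibition of lipid staining of at least 50% with the nuclear-stain viability signal not falling by more than 50%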;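 further: 0% = DMSO wells and 100% = triacsin C control wells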
MPTP block: mitochondrial permeability transition pore inhibitors, primary screen, biochemical, isolated mouse mitochondria, absorbance. 360,000 compounds, 1.4% hits. inhibition, % at 10 µM. Ca2+ swelling absorbance, 30 min;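 active means inhibition of 50% or more, scaled per plate between neutral and stimulator controls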;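 further: 0% = DMSO wells given calcium and 100% = 1 mM EGTA wells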
NadD block: inhibitors of S. aureus NadD, primary screen, biochemical, colorimetric, uHTS | Nicotinate-nucleotide adenylyltransferase NadD (Staphylococcus aureus N315) | purified NadD enzyme, colorimetric absorbance read-out | inhibition, % at 20 µM | 360,000 compounds, 0.78% hits | AID 602399, 2012; in the data active means inhibition above about 26%
aDG glyco act: activators of alpha-DG glycosylation, primary screen, uHTS, Pro5-aDG cells, AlphaScreen; alpha-DG glycosylation AlphaScreen (IIH6); 0% Pro5, 100% B10-LARGE cell signal; activation, % at 10 µM; 360,000 compounds, 0.22% hits;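 active means activation of at least 8% versus controls, or a plate z-score of at least 8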;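 further: Pro5 are CHO cells carrying HIG-tagged alpha-DG that lacks glycosylation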
NadD inh conf: inhibitors of S. aureus NadD, confirmation, biochemical, colorimetric, single concentration | shares compounds with NadD block | purified S. aureus NadD, colorimetric enzyme assay | inhibition, % at 20 µM | 2,000 compounds, 13% hits; in the data active means inhibition mostly above about 42%, no sharp cut-off; inactive means mostly below about 42%
Rh123 counter: fluorescence retest of MPTP screen hits in isolated mitochondria, single concentration; inhibition, % at 10 µM; membrane potential, Rhodamine 123 fluorescence; shares compounds with MPTP block; 5,000 compounds, 78% hits; in the data active means inhibition above about 22%;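 further: 0% = DMSO vehicle and 100% = positive control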
* marks the source's active call; other numbers are inactive results; . = not tested or not shown.

SMILES | H9c2 TAG inh | MPTP block | NadD block | aDG glyco act | NadD inh conf | Rh123 counter
CNNC(=S)Nc1cccc(C(F)(F)F)c1 | 8.0 | 3.4 | -0.7 | -0.2 | . | .
Clc1ccc(SCc2nc3ccccc3[nH]2)cc1 | . | 15.8 | -0.4 | 0.6 | . | .
O=C(CSc1n[nH]c(-c2cccs2)n1)N1CCN(S(=O)(=O)c2ccc3ccccc3c2)CC1 | . | -11.6 | 46.9* | -0.1 | 29.0 | .
Cc1ccc(OC(F)F)c(NC(=O)Nc2cccc(C(F)(F)F)c2)c1 | . | 96.0* | -5.8 | 1.5 | . | 73.3*
Cc1cccc(C2(c3cccc(C)c3)CC2C(=O)Nc2ccc([N+](=O)[O-])cc2O)c1 (configuration not stated) | . | 96.3* | 30.0* | -0.4 | 49.8* | 67.6*
CC1CCN(S(=O)(=O)c2ccc(C(=O)Nc3ccccc3-c3nc4ccccc4[nH]3)cc2)CC1 | . | 94.5* | 28.6* | 0.4 | 3.6 | 64.3*
CCOc1ccc2nc(N3C(=O)/C(=C/c4ccccc4)NC3=S)sc2c1 | . | 84.0* | 32.9* | 0.3 | 7.8 | 15.4
O=C(Nc1cc(S(=O)(=O)Nc2ccc(Cl)cc2)ccc1O)c1ccc(S(=O)(=O)N2CCCCCC2)cc1 | 19.3 | 90.9* | 44.1* | -0.2 | 34.0 | 41.6*
Oc1nc(Nc2ccc(Cl)cc2Cl)sc1/C=C1\C=Nc2ccccc21 | -4.9 | 95.5* | 41.7* | -0.2 | 0.1 | 58.1*
COC(=O)C[C@H]1C=C[C@@H](NC(=O)Nc2c(C)noc2C)[C@@H](CO)O1 | . | 3.1 | . | -0.3 | . | .
Cc1ccc(C)c(CN2CCC(n3nccc3NC(=O)CCCc3ccccc3)CC2)c1 | 8.6 | 1.4 | -12.6 | -0.2 | . | .
C[C@@H]1CN([C@H](C)CO)C(=O)CCCn2cc(nn2)CO[C@H]1CN(C)C(=O)c1ccncc1 | . | -0.9 | -5.5 | -0.3 | . | .
COc1ccc(S(=O)(=O)N(CC(=O)NCc2cccnc2)c2ccc(C)cc2)cc1OC | . | -0.1 | -3.8 | 0.0 | . | .
O=C(O)c1ccccc1C(=O)Nc1cccc([N+](=O)[O-])c1 | . | 0.2 | 0.6 | -0.1 | . | .
CCn1c(=O)c(C(=O)CN(C)CC(=O)Nc2ccccc2Br)c(N)n(Cc2ccccc2)c1=O | 12.4 | 0.1 | 8.8 | 0.2 | . | .
CCCc1nnn(S(=O)(=O)c2ccc([N+](=O)[O-])cc2)c1CCC | 5.8 | -0.8 | 2.6 | -0.2 | . | .
O=C1Nc2cc(C(=O)NCCN3CCCCCC3)ccc2S/C1=C\c1ccccc1 | . | 75.7* | 44.1* | 0.3 | -16.9 | -16.9
O=C(/C=C/NNC(=O)c1cccc(Br)c1)c1cccc(Br)c1 | . | 51.0* | 29.8* | -0.1 | 23.7 | 58.2*
CCOc1cccc(=O)c2c(C)n(CC(=O)c3ccccc3)c(C)c12 | 3.4 | 1.2 | 48.4* | 0.0 | 25.9 | .
S=C(NNc1ccnc2cc(Cl)ccc12)Nc1ccc(Cl)cc1Cl | 21.9 | 100.9* | 29.6* | 0.9 | 6.0 | 72.9*
Cc1cc(/C(N)=N/OC(=O)Nc2ccccc2)no1 | -15.1 | 1.4 | -2.4 | 0.0 | . | .
COc1ccccc1-n1c(SCC(=O)c2ccc(O)cc2O)nc2cc([N+](=O)[O-])ccc21 | . | 88.4* | 48.5* | -0.4 | 39.4 | 66.3*
O=C1Nc2cc(C(=O)NCCCN3CCCC3)ccc2S/C1=C/c1cccc(Cl)c1 | 12.3 | -0.7 | -1.4 | 2.3 | . | .
C=C1c2cccc(O)c2C(O)=C2C(=O)[C@]3(O)C(O)=C(C(N)=O)C(=O)[C@@H](N(C)C)[C@@H]3[C@@H](O)[C@H]12 | . | 5.2 | 12.0 | -0.4 | . | .
O=C(NNc1ncnc2sccc12)c1ccc(Cl)cc1 | -33.3 | 31.5 | -0.7 | 0.5 | . | .
COc1ccc(-c2c(C#Cc3ccsc3)c3cc(-c4cccc5[nH]ccc45)ccc3n2C)cc1 | . | -0.9 | 16.1 | -0.6 | . | .
O=C(NCc1ccco1)c1sc(=S)n2c1[nH]c(=O)c1ccccc12 | . | 89.4* | 5.6 | -0.2 | . | 76.7*
